Results as given in the supplement of paper PMC11732987, “Enantioselective OTUD7B fragment discovery through chemoproteomics screening and high-throughput optimisation” (Communications Chemistry, 2025).
Values without a mark were called inactive.

Assays:
Test in all cases: log2 ratio of Biotin-Ahx-Ub-VS probe labelling (fragment/DMSO); higher = less target engagement (more negative = stronger competition), active = hit call of the paper (q ≤ 0.05, log2 ratio ≤ -1)
Conditions in all cases: compound concentration: 200 uM; treatment time: 3 h
OTUD6B = molecular target: T1, OTUD6B (UniProt Q8N6M0)
T1 sequence (whole entry): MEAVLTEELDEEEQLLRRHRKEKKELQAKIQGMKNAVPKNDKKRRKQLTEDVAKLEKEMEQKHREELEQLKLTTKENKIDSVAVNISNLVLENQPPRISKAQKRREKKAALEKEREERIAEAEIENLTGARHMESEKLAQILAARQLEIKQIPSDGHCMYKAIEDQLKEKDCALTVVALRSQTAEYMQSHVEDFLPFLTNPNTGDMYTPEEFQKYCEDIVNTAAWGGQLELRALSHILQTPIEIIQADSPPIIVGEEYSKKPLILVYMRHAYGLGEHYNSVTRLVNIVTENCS
Summary of the method: (§1)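 Lysate from HEK293T cells, 495 µg per sample in Tris/CHAPS/IGEPAL buffer with protease inhibitors, was treated for 3 h in triplicate with fragment at 200 µM or vehicle. Biotin-Ahx-Ub-VS was next added at 0.5 µM final for 1 h. The labelled DUBs were enriched with NeutrAvidin, digested with LysC and trypsin, and run by diaPASEF LC-MS/MS, with values given as average log2 fragment/vehicle ratios by unpaired t-test on global-median-normalised Spectronaut quantities of proteins with ≥2 unique peptides.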

OTUD7B = molecular target: T2, OTUD7B (UniProt Q6GQQ9)
T2 sequence (whole entry): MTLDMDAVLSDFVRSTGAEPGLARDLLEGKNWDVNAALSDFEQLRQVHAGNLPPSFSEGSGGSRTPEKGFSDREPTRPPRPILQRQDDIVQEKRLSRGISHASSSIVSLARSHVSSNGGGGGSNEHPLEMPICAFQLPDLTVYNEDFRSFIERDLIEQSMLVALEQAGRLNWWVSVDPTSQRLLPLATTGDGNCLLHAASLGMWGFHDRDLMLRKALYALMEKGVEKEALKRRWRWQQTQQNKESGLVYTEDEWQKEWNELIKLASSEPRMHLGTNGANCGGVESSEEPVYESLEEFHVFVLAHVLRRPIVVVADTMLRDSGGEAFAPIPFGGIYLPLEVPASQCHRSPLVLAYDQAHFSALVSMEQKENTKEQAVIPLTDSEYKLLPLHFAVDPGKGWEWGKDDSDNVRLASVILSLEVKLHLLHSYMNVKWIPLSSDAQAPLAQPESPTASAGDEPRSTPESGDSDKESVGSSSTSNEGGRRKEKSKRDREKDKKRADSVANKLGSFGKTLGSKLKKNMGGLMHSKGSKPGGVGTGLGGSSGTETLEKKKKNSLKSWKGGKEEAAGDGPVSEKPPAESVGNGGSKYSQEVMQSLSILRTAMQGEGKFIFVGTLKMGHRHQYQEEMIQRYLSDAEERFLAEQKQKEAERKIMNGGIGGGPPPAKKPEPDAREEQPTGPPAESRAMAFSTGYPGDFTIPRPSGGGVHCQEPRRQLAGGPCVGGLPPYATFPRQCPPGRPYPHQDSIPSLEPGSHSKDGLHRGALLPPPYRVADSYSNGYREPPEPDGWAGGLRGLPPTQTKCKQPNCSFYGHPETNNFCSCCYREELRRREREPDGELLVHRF
Summary of the method: as §1

PRPF8 = PRPF8 (UniProt Q6P2Q9)
Summary of the method: as §1

PSMD7 = molecular target: T3, PSMD7 (UniProt P51665)
T3 sequence (whole entry): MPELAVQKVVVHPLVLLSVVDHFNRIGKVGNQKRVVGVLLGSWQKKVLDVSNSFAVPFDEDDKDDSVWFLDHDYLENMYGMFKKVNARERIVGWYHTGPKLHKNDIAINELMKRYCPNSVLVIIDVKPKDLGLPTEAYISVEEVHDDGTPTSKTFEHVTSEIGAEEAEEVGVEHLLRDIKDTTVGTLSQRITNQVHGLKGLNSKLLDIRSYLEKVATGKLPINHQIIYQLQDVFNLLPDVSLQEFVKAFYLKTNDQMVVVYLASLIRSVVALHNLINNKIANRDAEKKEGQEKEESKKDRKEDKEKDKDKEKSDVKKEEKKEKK
Summary of the method: as §1

UCHL1 = UCHL1 (UniProt P09936)
Summary of the method: as §1

UCHL3 = molecular target: T4, UCHL3 (UniProt P15374)
T4 sequence (whole entry): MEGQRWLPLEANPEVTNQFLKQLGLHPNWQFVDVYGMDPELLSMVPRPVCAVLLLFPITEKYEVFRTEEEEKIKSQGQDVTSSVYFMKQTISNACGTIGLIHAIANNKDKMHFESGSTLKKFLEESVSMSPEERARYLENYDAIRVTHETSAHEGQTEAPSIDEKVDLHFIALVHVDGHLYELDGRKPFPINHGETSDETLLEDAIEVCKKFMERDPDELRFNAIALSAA
Summary of the method: as §1

UCHL5 = molecular target: T5, UCHL5 (UniProt Q9Y5K5)
T5 sequence (whole entry): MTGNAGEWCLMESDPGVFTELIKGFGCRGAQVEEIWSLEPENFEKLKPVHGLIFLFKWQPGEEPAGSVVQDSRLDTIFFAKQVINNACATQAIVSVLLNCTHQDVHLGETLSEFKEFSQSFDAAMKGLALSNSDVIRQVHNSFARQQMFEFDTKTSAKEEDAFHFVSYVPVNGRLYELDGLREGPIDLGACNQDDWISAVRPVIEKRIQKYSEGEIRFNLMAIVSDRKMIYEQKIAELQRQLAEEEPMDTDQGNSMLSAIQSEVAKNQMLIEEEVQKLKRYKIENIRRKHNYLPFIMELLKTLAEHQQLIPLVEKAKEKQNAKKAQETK
Summary of the method: as §1

USP10 = USP10 (UniProt Q14694)
Summary of the method: as §1

USP15 = molecular target: T6, USP15 (UniProt Q9Y4E8)
T6 sequence (whole entry): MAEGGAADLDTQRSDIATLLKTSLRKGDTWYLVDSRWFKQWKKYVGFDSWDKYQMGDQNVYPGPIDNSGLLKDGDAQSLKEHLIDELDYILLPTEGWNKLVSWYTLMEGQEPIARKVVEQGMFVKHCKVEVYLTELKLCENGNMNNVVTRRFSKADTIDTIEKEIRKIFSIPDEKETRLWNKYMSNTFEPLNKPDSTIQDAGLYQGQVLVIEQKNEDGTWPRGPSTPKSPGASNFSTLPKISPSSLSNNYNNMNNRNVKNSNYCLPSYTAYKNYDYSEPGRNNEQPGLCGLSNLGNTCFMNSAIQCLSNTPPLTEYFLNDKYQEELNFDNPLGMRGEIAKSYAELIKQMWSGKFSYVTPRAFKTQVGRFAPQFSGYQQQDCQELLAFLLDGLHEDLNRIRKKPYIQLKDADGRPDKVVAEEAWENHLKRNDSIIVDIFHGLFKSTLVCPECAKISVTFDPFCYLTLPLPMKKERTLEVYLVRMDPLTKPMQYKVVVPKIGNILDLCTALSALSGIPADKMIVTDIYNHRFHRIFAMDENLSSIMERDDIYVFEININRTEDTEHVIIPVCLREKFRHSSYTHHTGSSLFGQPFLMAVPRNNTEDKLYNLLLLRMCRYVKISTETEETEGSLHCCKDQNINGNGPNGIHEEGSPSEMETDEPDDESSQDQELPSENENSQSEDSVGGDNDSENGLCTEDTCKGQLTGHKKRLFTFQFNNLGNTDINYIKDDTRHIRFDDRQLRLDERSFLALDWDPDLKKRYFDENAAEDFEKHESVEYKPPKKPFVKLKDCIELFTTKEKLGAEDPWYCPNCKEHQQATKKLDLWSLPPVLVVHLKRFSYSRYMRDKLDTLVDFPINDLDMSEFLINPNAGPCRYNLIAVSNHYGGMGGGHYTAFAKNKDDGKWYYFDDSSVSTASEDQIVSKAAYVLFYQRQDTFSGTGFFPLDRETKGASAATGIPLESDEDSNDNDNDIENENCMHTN
Summary of the method: as §1

USP16 = USP16 (UniProt Q9Y5T5)
Summary of the method: as §1

USP16, sequence (Q9Y5T5 whole entry, looked up): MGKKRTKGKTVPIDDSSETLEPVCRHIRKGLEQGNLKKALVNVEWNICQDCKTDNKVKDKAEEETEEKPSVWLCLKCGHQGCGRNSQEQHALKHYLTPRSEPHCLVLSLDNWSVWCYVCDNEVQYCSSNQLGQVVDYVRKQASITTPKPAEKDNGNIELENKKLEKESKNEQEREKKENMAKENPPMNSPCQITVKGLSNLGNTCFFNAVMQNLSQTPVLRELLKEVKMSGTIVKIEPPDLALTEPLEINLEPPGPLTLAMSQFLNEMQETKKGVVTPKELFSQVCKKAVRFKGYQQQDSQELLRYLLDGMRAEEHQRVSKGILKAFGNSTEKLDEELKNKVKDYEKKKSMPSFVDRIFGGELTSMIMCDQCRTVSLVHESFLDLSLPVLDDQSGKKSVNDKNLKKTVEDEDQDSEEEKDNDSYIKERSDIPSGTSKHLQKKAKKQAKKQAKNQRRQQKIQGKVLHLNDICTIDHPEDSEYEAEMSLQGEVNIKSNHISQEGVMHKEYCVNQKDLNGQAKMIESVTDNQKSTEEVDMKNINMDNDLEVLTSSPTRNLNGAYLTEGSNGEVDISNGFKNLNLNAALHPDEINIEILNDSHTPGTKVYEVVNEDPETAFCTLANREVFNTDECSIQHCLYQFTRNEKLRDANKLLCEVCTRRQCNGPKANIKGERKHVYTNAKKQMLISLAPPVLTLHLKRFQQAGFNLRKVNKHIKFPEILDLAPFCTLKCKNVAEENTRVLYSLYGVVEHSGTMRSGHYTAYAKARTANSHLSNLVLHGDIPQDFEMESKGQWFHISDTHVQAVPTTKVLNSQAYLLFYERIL
UCHL1, sequence (P09936 whole entry, looked up): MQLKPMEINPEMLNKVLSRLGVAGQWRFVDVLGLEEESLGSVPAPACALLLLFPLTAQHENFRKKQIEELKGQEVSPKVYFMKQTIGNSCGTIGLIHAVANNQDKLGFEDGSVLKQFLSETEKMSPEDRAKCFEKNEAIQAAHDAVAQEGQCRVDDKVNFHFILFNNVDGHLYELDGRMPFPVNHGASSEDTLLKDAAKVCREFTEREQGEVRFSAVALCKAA
USP10, sequence (Q14694 whole entry): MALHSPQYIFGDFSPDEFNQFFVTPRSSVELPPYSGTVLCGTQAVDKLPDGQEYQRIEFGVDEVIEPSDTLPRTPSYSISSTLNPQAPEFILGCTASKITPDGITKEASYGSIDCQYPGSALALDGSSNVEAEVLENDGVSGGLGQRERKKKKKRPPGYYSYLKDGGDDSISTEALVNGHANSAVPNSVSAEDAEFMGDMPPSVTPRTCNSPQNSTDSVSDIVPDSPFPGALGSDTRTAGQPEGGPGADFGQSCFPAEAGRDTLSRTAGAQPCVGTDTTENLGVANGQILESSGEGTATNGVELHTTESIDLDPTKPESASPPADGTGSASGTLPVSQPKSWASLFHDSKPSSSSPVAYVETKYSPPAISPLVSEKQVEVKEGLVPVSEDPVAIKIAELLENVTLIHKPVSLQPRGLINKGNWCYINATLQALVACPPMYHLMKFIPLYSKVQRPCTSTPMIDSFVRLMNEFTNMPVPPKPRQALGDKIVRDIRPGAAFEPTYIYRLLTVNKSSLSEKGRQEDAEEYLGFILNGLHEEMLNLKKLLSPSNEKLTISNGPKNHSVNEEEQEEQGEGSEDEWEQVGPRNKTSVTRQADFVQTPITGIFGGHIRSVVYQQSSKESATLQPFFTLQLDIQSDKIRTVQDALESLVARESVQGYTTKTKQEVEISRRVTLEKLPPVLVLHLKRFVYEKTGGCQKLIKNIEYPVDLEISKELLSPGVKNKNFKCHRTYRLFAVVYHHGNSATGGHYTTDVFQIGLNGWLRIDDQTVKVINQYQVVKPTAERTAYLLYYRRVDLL

Q: With `Cc1cccc(C(CNC(=O)CCl)N2CCOCC2)c1.Cl` (stereo not given) as the compound, how does the “log2 ratio of Biotin-Ahx-Ub-VS probe labelling” value (“log2 ratio” below) (OTUD6B) read?
A: The value was -0.0947.

Q: What about the “log2 ratio” value (OTUD7B) of the same compound?
A: The value was -0.255.

Q: What about the “log2 ratio” value (PRPF8) of the same compound?
A: Its value is -0.0193.

Q: And the “log2 ratio” value (PSMD7)?
A: The value was -0.183.

Q: What about the “log2 ratio” value (UCHL1) of the same compound?
A: The value was -1.07 (active).

Q: And the “log2 ratio” value (UCHL3)?
A: The value was 0.278.

Q: What about the “log2 ratio” value (UCHL5) of the same compound?
A: Its value is -0.182.

Q: And the “log2 ratio” value (USP10)?
A: The value was -0.0807.

Q: And the “log2 ratio” value (USP15)?
A: The value was -0.0506.

Q: What about the “log2 ratio” value (USP16) of the same compound?
A: Its value is -0.147.
